Results published in PubChem BioAssay (EPA / NIEHS).
Active and inactive are the calls of the source. The calls were made as follows: active = hit-call score of the fitted dose curve at least 0.9, where 1 is the maximum; inactive = score below 0.9.

Columns and labels:
Settings in all cases: mRNA level, 48 h; actives raise or lower the signal
[1] = read-out: Paternally Expressed 10 (PEG10), PEG10 (gene 23089); assay: LTEA_HepaRG_PEG10: Life Technologies and Expression Analysis (LTEA) Assay for Paternally Expressed 10 (PEG10) using HepaRG (AID 2283520)
Method in brief: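 Differentiated HepaRG cells exposed 48 h in serum-free induction medium to eight half-log concentrations topping at 100 uM, 0.5% DMSO, in duplicate. PEG10 mRNA quantified by TaqMan qRT-PCR, normalized to ACTB, GAPDH and POLR2A; bidirectional fit versus DMSO.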

[2] = read-out: Phosphatase and tensin (PTEN), PTEN (gene 5728); assay: LTEA_HepaRG_PTEN: Life Technologies and Expression Analysis (LTEA) Assay for Phosphatase and tensin (PTEN) using HepaRG (AID 2283523)
Method in brief: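 HepaRG cells, 48 h after plating, exposed in duplicate for 48 h in serum-free induction medium to 8 half-log concentrations up to 100 uM (0.5% DMSO). PTEN mRNA by qRT-PCR, normalized to ACTB, GAPDH, POLR2A; bidirectional fit versus DMSO.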

[3] = read-out: solute carrier (SLC22A1), SLC22A1 (gene 6580); assay: LTEA_HepaRG_SLC22A1: Life Technologies and Expression Analysis (LTEA) Assay for solute carrier (SLC22A1) using HepaRG (AID 2283524)
Method in brief: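 Differentiated human HepaRG cells in serum-free induction medium, exposed 48 h in duplicate to 8-point half-log series from 100 µM top in 0.5% DMSO. SLC22A1 mRNA by TaqMan qRT-PCR normalized to ACTB, GAPDH, POLR2A; bidirectional fit versus DMSO.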

[4] = read-out: Pyruvate Dehydrogenase Kinase 4 (PDK4), PDK4 (gene 5166); assay: LTEA_HepaRG_PDK4: Life Technologies and Expression Analysis (LTEA) Assay for Pyruvate Dehydrogenase Kinase 4 (PDK4) using HepaRG (AID 2283525)
Method in brief: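 HepaRG cells plated 48 h, then switched to serum-free induction medium and exposed in duplicate for 48 h to 8 half-log concentrations from 100 uM in 0.5% DMSO. PDK4 mRNA measured by qRT-PCR, normalized to ACTB, GAPDH and POLR2A; bidirectional fit versus DMSO.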

[5] = read-out: NAD(P)H dehydrogenase [quinone] 1 (NQO1), NQO1 (gene 1728); assay: LTEA_HepaRG_NQO1: Life Technologies and Expression Analysis (LTEA) Assay for NAD(P)H dehydrogenase [quinone] 1 (NQO1) using HepaRG (AID 2283526)
Method in brief: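 Differentiated human HepaRG cells in serum-free induction medium, dosed in duplicate for 48 h at 8 half-log concentrations up to 100 uM in 0.5% DMSO. NQO1 mRNA by qRT-PCR normalized to ACTB, GAPDH, POLR2A; bidirectional fit versus DMSO baseline.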

[6] = read-out: Nuclear factor erythroid 2-related factor 2 (Homo sapiens) (UniProt Q16236); assay: LTEA_HepaRG_NFE2L2: Life Technologies and Expression Analysis (LTEA) Assay for Nuclear factor erythroid 2-related factor 2 (NFE2L2) Transcription Factor using HepaRG (AID 2283527);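 also: TaqMan qRT-PCR transcript level normalised to ACTB GAPDH and POLR2A housekeeping genes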
Method in brief: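 Differentiated human HepaRG cells, serum-free induction medium, exposed 48 h in duplicate to eight half-log concentrations up to 100 uM in 0.5% DMSO. NFE2L2 mRNA by Fluidigm TaqMan qRT-PCR, normalised to ACTB, GAPDH, POLR2A; bidirectional change versus DMSO.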

[7] = read-out: solute carrier (SLCO1B1), SLCO1B1 (gene 10599); assay: LTEA_HepaRG_SLCO1B1: Life Technologies and Expression Analysis (LTEA) Assay for solute carrier (SLCO1B1) using HepaRG (AID 2283530)
Method in brief: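 SLCO1B1 transcript read by qRT-PCR (Fluidigm arrays), normalized to three housekeeping genes, after 48 h chemical exposure of HepaRG cells; bidirectional concentration-response fitting versus 0.5% DMSO baseline. Eight-point half-log series, maximum 100 uM.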

[8] = read-out: sulfotransferase 2A1 (SULT2A1), SULT2A1 (gene 6822); assay: LTEA_HepaRG_SULT2A1: Life Technologies and Expression Analysis (LTEA) Assay for sulfotransferase 2A1 (SULT2A1) using HepaRG (AID 2283531)
Method in brief: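 HepaRG, 48 h chemical exposure, 8-pt half-log curve from 100 uM in 0.5% DMSO, duplicates. Readout: TaqMan qRT-PCR of SULT2A1 mRNA, housekeeping-normalized. Bidirectional fit vs DMSO baseline.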

[9] = read-out: Transforming Growth Factor (TGFA), TGFA (gene 7039); assay: LTEA_HepaRG_TGFA: Life Technologies and Expression Analysis (LTEA) Assay for Transforming Growth Factor (TGFA) using HepaRG (AID 2283532)
Method in brief: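 Differentiated HepaRG cells exposed 48 hours in serum-free induction medium, 0.5% DMSO vehicle, 8-point half-log series from 100 uM, in duplicate. TGFA mRNA by TaqMan qRT-PCR, normalised to ACTB, GAPDH, POLR2A; bidirectional fit versus DMSO.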

[10] = read-out: Transforming Growth Factor (TGFB1), TGFB1 (gene 7040); assay: LTEA_HepaRG_TGFB1: Life Technologies and Expression Analysis (LTEA) Assay for Transforming Growth Factor (TGFB1) Transporter using HepaRG (AID 2283533)
Method in brief: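 qRT-PCR readout of TGFB1 transcript in HepaRG lysates, normalized to three housekeeping genes; gain or loss of signal fitted relative to 0.5% DMSO vehicle. Exposure: 48 h, 8-point curve from 100 uM, duplicate wells.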

TIMP1, TIMP1 (gene 7076) = assay: LTEA_HepaRG_TIMP1: Life Technologies and Expression Analysis (LTEA) Assay for TIMP1 using HepaRG (AID 2283534);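 also: TaqMan qRT-PCR signal normalized to ACTB GAPDH and POLR2A housekeeping genes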
Method in brief: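 HepaRG, 48 h exposure, 8-pt half-log series from 100 uM in 0.5% DMSO, duplicates; TIMP1 transcript by Fluidigm qRT-PCR, housekeeping-normalized; bidirectional curve fit vs DMSO baseline.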

[11] = read-out: Tumor necrosis factor receptor 1 (TNFRSF1A), TNFRSF1A (gene 7132); assay: LTEA_HepaRG_TNFRSF1A: Life Technologies and Expression Analysis (LTEA) Assay for Tumor necrosis factor receptor 1 (TNFRSF1A) using HepaRG (AID 2283535)
Method in brief: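 HepaRG, 48 h plating then 48 h chemical exposure, serum-free induction media; 8-pt CRC from 100 uM, half-log, 0.5% DMSO vehicle, duplicates. Readout: TaqMan qRT-PCR (Fluidigm), housekeeping-gene normalized; bidirectional fit vs DMSO.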

[12] = read-out: Thyroid Hormone Responsive (THRSP), THRSP (gene 7069); assay: LTEA_HepaRG_THRSP: Life Technologies and Expression Analysis (LTEA) Assay for Thyroid Hormone Responsive (THRSP) using HepaRG (AID 2283536)
Method in brief: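 Differentiated HepaRG cells treated 48 h in serum-free induction medium with 8 half-log concentrations up to 100 uM (0.5% DMSO), duplicates. THRSP mRNA by TaqMan qRT-PCR normalised to ACTB, GAPDH, POLR2A; bidirectional fit versus DMSO.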

[13] = read-out: Cellular tumor antigen p53 (Homo sapiens) (UniProt P04637); assay: LTEA_HepaRG_TP53: Life Technologies and Expression Analysis (LTEA) Assay for Tumor Protein P53 (TP53) using HepaRG (AID 2283537)
Method in brief: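 Gain or loss of TP53 mRNA signal is scored relative to 0.5% DMSO after 48 h chemical treatment of HepaRG liver cells, tested in duplicate at eight half-log concentrations up to 100 uM.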

[14] = read-out: Protein phosphatase 2A (PPP2R4), PTPA (gene 5524); assay: LTEA_HepaRG_PPP2R4: Life Technologies and Expression Analysis (LTEA) Assay for Protein phosphatase 2A (PPP2R4) using HepaRG (AID 2283522)
Method in brief: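 Differentiated human HepaRG cells in serum-free induction medium were exposed 48 h to 8 concentrations (top 100 µM, half-log steps, duplicate) in 0.5% DMSO. PPP2R4 mRNA was measured by TaqMan qRT-PCR, normalised to ACTB, GAPDH and POLR2A, and fitted bidirectionally versus DMSO.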

[15] = read-out: succinate dehydrogenase complex iron sulfur subunit B (SDHB), SDHB (gene 6390); assay: LTEA_HepaRG_SDHB: Life Technologies and Expression Analysis (LTEA) Assay for succinate dehydrogenase complex iron sulfur subunit B (SDHB) using HepaRG (AID 2283528)
Method in brief: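 A human HepaRG culture in serum-free induction medium received test chemicals for 48 h over an eight-point range capped at 100 uM. SDHB expression change was quantified by qRT-PCR.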

[16] = read-out: UDP glucuronosyltransferase (UGT1A1), UGT1A1 (gene 54658); assay: LTEA_HepaRG_UGT1A1: Life Technologies and Expression Analysis (LTEA) Assay for UDP glucuronosyltransferase (UGT1A1) using HepaRG (AID 2283538)
Method in brief: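 HepaRG cells, 0.5% DMSO vehicle, 48 h exposure in serum-free induction medium to 8-point half-log series topping at 100 uM, in duplicate. UGT1A1 mRNA by Fluidigm qRT-PCR, normalized to ACTB/GAPDH/POLR2A; bidirectional fit versus DMSO.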

[17] = read-out: Nuclear factor NF-kappa-B p105 subunit (Homo sapiens) (UniProt P19838); assay: LTEA_HepaRG_NFKB1: Life Technologies and Expression Analysis (LTEA) Assay for Nuclear Factor Kappa B Subunit 1 (NFKB1) using HepaRG (AID 2283521);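 also: TaqMan qRT-PCR transcript normalised to ACTB GAPDH and POLR2A housekeeping genes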
Method in brief: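 Human HepaRG cells receive eight half-log concentrations, highest 100 uM, for 48 h. NFKB1 expression is then quantified by qRT-PCR and analysed for up- or down-regulation relative to 0.5% DMSO vehicle.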

[18] = read-out: Signal transducer and activator of transcription 3 (Homo sapiens) (UniProt P40763); assay: LTEA_HepaRG_STAT3: Life Technologies and Expression Analysis (LTEA) Assay for Signal transducer and activator of transcription (STAT3) using HepaRG (AID 2283529)
Method in brief: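 Differentiated HepaRG cells, serum-free induction medium, dosed 48 h in duplicate, 8 half-log concentrations from 100 uM in 0.5% DMSO. STAT3 mRNA by qRT-PCR, normalised to ACTB, GAPDH, POLR2A; bidirectional fit versus DMSO.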

Measured: outcome

Sequence of Nuclear factor erythroid 2-related factor 2 (Homo sapiens) (Q16236 whole entry, looked up): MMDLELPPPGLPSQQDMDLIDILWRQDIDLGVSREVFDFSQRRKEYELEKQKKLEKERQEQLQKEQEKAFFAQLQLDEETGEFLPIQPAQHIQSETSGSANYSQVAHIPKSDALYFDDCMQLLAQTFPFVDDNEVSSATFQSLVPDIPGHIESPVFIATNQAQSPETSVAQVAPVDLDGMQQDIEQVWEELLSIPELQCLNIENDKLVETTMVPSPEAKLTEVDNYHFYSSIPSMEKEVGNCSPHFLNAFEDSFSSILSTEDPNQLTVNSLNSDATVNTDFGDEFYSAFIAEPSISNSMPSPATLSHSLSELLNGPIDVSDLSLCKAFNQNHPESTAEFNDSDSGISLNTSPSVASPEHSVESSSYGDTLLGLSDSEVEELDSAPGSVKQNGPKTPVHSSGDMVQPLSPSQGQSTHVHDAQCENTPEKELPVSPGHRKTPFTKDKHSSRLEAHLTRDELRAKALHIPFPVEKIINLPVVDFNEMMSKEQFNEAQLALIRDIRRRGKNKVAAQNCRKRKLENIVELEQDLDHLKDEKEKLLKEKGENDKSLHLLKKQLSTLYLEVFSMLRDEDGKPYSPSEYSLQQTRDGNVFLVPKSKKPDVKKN
Sequence of Cellular tumor antigen p53 (Homo sapiens) (P04637 whole entry, looked up): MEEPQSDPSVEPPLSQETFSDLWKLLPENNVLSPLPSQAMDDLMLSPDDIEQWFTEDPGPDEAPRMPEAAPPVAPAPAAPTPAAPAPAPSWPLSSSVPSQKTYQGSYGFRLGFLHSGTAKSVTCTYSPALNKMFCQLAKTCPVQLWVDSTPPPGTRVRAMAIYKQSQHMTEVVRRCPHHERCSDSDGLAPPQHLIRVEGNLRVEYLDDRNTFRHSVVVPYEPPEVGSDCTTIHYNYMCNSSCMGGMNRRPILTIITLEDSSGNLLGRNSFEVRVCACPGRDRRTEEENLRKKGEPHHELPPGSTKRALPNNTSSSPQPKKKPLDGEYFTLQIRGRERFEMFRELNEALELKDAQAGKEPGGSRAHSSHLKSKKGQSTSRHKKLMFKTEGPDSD
Sequence of Nuclear factor NF-kappa-B p105 subunit (Homo sapiens) (P19838 whole entry, looked up): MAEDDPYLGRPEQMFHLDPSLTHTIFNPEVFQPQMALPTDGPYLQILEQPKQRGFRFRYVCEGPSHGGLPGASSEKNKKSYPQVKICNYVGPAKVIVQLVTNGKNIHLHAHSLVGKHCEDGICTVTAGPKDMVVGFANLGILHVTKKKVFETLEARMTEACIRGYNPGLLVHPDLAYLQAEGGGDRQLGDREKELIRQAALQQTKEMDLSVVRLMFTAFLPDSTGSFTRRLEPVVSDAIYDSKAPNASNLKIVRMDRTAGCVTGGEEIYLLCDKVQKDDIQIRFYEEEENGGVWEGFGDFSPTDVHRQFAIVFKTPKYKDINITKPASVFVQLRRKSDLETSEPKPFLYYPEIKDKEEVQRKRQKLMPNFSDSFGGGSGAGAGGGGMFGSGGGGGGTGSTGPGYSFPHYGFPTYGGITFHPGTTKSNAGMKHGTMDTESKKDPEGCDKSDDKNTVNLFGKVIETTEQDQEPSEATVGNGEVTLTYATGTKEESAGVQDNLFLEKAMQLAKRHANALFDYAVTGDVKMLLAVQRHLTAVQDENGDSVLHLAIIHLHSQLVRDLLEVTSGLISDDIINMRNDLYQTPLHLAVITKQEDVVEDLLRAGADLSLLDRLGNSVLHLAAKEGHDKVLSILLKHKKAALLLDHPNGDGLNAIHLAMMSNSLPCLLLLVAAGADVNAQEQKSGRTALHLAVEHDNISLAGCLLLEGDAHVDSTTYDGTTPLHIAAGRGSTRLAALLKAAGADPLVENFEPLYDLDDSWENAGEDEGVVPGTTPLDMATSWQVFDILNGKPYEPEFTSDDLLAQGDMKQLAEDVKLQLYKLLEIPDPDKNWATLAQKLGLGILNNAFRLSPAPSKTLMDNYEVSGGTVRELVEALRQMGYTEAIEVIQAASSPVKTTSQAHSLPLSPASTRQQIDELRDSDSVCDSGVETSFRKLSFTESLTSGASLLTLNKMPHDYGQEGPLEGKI
Sequence of Signal transducer and activator of transcription 3 (Homo sapiens) (P40763 whole entry, looked up): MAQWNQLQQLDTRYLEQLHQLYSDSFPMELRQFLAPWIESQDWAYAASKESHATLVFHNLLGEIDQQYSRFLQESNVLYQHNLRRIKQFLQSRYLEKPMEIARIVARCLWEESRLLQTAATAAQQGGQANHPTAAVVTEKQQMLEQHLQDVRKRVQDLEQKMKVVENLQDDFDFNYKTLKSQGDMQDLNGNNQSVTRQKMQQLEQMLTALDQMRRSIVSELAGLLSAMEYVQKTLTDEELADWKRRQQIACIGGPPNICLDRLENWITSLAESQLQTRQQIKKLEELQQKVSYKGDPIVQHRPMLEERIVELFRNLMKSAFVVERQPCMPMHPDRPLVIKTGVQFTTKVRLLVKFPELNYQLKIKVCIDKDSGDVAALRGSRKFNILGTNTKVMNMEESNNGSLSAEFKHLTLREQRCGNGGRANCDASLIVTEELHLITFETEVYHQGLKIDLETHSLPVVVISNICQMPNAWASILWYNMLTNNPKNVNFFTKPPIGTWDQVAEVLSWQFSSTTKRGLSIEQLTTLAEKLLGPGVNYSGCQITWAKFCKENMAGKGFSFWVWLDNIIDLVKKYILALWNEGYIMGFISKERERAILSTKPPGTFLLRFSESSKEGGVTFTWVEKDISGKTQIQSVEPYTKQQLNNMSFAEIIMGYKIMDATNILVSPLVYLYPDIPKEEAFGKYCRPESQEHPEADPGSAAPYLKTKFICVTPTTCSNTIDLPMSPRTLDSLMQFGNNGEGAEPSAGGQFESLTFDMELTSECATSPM

CN1CCCC1=O
inactive: [1] | [2] | [3] | [4] | [5] | [6] | [7] | [8] | [9] | [10] | TIMP1, TIMP1 (gene 7076) | [11] | [12] | [13]

FC(F)(F)C(F)(F)C(F)(F)C(F)(F)C(F)(F)C(F)(F)CCI
inactive: [1] | [14] | [2] | [3] | [5] | [6] | [15] | [7] | [8] | [9] | [10] | TIMP1, TIMP1 (gene 7076) | [11] | [13] | [16]

Cc1nc(-c2ccc3c(c2)CCN(CCC2CCC(NC(=O)/C=C/c4ccc(F)cc4)CC2)CC3)no1 (stereo not drawn)
inactive: [1] | [17] | [2] | [3] | [4] | [5] | [6] | [15] | [18] | [7] | [8] | [9] | [10] | TIMP1, TIMP1 (gene 7076) | [11] | [12] | [13]

CCCCc1ccc2c(n1)[C@@H](c1ccc(OC)cc1C[C@H](C)C(=O)O)[C@H](C(=O)O)[C@H]2c1ccc2c(c1)OCO2
inactive: [1] | [2] | [3] | [5] | [6] | [7] | [8] | [9] | [10] | TIMP1, TIMP1 (gene 7076) | [11] | [13]

CC1(C)NC(=O)NC1=O
inactive: [1] | [17] | [2] | [3] | [4] | [5] | [6] | [7] | [8] | [9] | [10] | TIMP1, TIMP1 (gene 7076) | [11] | [12] | [13]

COc1ccc(C)cc1N
inactive: [1] | [17] | [2] | [3] | [5] | [6] | [15] | [18] | [7] | [8] | [9] | [10] | TIMP1, TIMP1 (gene 7076) | [11] | [13] | [16]

Cc1nc(C)nc(N2C[C@@H](C)N(c3ccnc([C@@H](C)O)n3)[C@@H](C)C2)n1
inactive: [1] | [17] | [14] | [2] | [5] | [6] | [7] | [8] | [9] | [10] | TIMP1, TIMP1 (gene 7076) | [11] | [13] | [16]
